Results on 8 compounds are retold here after PubChem BioAssay (Tox21).

Unmarked numbers belong to inactive results. Records with an inconclusive call do not appear. Calls of active or inactive are those of the source. Unless noted, calls come from the whole dose curve.

A short description of assay [1]: Nuclear factor erythroid 2-related factor 2/antioxidant responsive element (Nrf2/ARE) small molecule agonists: qHTS cell viability counter screen in human keratinocytes (AID 1919968; active = well fitted curve in the direction sought with a large enough effect in the repeat runs; an effect the other way counts as inactive or inconclusive; note: nearly all actives have a fitted effect of over 55% in size; note: potency is the fitted concentration of half-maximal effect). The method, boiled down:
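In human HaCaT keratinocytes stably expressing an ARE-driven luciferase, compound exposure lasted 23 h at 37 C under 5% CO2. Viable cells are quantified with a protease-based fluorogenic reagent (CellTiter-Fluor) read 1 h after addition.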

The nature of assay [2]: Nuclear factor erythroid 2-related factor 2/antioxidant responsive element (Nrf2/ARE) small molecule agonists: luciferase reporter gene qHTS assay in human keratinocytes (AID 1919969). Note: nearly all actives have a fitted effect of over 35% in size. Note: potency is the fitted concentration of half-maximal effect. On the technique in general: Reporter assays use an easily measured gene product as a stand-in for the process of interest.
The target in assay [3] is Gonadotropin-releasing hormone receptor (Homo sapiens) (UniProt P30968). In words: Human gonadotropin-releasing hormone receptor (GnRHR) small molecule agonists, calcium flux assay in GnRHR-HEK293 cells (AID 1920063). Note: nearly all actives have a fitted effect of over 35% in size. The method, boiled down:
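Intracellular calcium rise is the read-out: engineered human GnRHR HEK293 cells, dye-loaded, are exposed to DMSO-dissolved compounds and fluorescence at Ex/Em 480/540 is tracked for 3 min.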
A general note: A change in cytosolic calcium serves as a functional read-out for many receptors and channels.

Assay [4] concerns the target KiSS-1 receptor (Homo sapiens) (UniProt Q969F8). Put plainly: Human kisspeptin (KISS1R) small molecule agonists, calcium flux assay in KISS1R-HEK293 cells (AID 1920064; active = well fitted curve in the direction sought with a large enough effect in the repeat runs; an effect the other way counts as inactive or inconclusive). The essentials:
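Concentration-response testing used 15 concentrations in triplicate on human KISS1R-expressing HEK293 cells. Calcium-dependent fluorescence (Ex/Em 480/540) was followed kinetically for 3 min after compound transfer.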

Assay [5] is described as follows: G protein-coupled receptor (GPCR) small molecule agonists, calcium flux assay: HEK293 wild type cell line counter screen (AID 1920065). The essentials: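 Fluorescence intensity signals activation. After overnight (18 h) culture and a 1 h calcium dye load at 37 C, compounds are added by pin tool and the plate read at 480/540 nm for 3 min in 1 s steps.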
Assay [6] is described as follows: p53 small molecule agonists, cell-based qHTS assay with human liver microsomes (AID 1963577).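 Note: p53 response element beta-lactamase reporter cells with liver microsomes plus NADPH.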 The essentials:
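Reporter activation was measured by LiveBLAzer fluorescence intensity in p53RE-bla cells, which had been exposed to compounds for 16 h at 37 C alongside 0.5 mg/mL human liver microsomes and 0.5 mg/mL NADPH (final concentrations).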

The nature of assay [7]: p53 small molecule agonists, cell-based qHTS assay with rat liver microsomes (AID 1963578). The method, boiled down:
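Compound in DMSO added to p53RE-bla cells 5 h post-plating; rat microsomes/NADPH 0.5 mg/mL final; 16 h, 37 C; LiveBLAzer 2 h RT.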

Assay [8] is described as follows: p53 small molecule agonists, cell-based qHTS assay with human liver microsomes: qHTS cell viability counter screen (AID 1963579). Note: nearly all actives have a fitted effect of over 45% in size. The method, boiled down:
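HLM-supplemented (0.5 mg/mL final) and NADPH-supplemented (0.5 mg/mL final) p53RE-bla cultures, 4,000 cells per well, were dosed with compounds in DMSO for 16 h at 37 C; luminescent ATP detection (CellTiter-Glo, 30 min, room temperature) quantified surviving cells.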
A general note: Quantitative high-throughput screening tests each substance at several concentrations.

A short description of assay [9]: p53 small molecule agonists, cell-based qHTS assay with rat liver microsomes: qHTS cell viability counter screen (AID 1963580). Note: nearly all actives have a fitted effect of over 45% in size. The essentials: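 Luminescent ATP readout (CellTiter-Glo, 30 min at room temperature) reports viability of p53RE-bla HCT-116 cells after 16 h at 37 C with test compounds under metabolic activation by rat liver microsomes and NADPH at 0.5 mg/mL final each.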

Assay [10] concerns the target 5-hydroxytryptamine receptor 2A (Homo sapiens) (UniProt P28223). Put plainly: 5-hydroxytryptamine receptor 2A (HTR2A) small molecule agonists, cell-based qHTS assay (AID 1963587). Note: nearly all actives have a fitted effect of over 30% in size. The method, boiled down:
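HTR2A-CHO cells, plated 18 h at 37 C/5% CO2, dye-loaded 1 h at 37 C; compounds in DMSO added by pin tool (agonist mode). Intracellular calcium flux read as kinetic fluorescence on FDSS over 2 min at 1 s intervals.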

The target in assay [11] is Muscarinic acetylcholine receptor M1 (Homo sapiens) (UniProt P11229). Put plainly: Cholinergic receptor muscarinic 1 (CHRM1) small molecule antagonists, cell-based qHTS assay (AID 1963588). Note: nearly all actives have a fitted effect of over 40% in size. Note: potency is the fitted concentration of half-maximal effect. The essentials:
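Compounds were tested at 15 concentrations in three independent runs. Dye-loaded CHRM1-CHO cells were exposed 5 min at room temperature before stimulation by acetylcholine added at 50nM. Intracellular calcium was read kinetically on FDSS for 3 min.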

The target is the same in assay [12]. Put plainly: Cholinergic receptor muscarinic 1 (CHRM1) small molecule agonists, cell-based qHTS assay (AID 1963589). Note: nearly all actives have a fitted effect of over 35% in size. The method, boiled down:
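Fluorescent calcium dye reports M1 activation in stably transfected CHO cells. Compounds, 15 concentrations, added after 1 h dye loading at 37 C; kinetic reading at 1 sec intervals.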

Assay [13] is described as follows: cAMP Responsive Elements (CRE) small molecule agonists, cell-based qHTS assay (AID 1963590). The method, boiled down: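 Compound exposure lasted 3 h at 37 C/5% CO2 in CRE-bla HEK 293T cells grown in assay medium with 10% dialyzed FBS and 25 mM HEPES. Reporter signal came from LiveBLAzer B/G FRET substrate, 2 h, room temperature.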
Assay [14] is described as follows: cAMP Responsive Elements (CRE) small molecule antagonists, cell-based qHTS assay (AID 1963591; active = well fitted inhibition curve with a large enough effect in the signal ratio in the repeat runs, not every such curve was filed as active; the % refers to the signal ratio). The method, boiled down: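 Stimulation used NKH477 at a final 0.25 uM for 3 h in compound-treated CRE-bla HEK293T cells, seeded 18 h beforehand. Reporter activity was measured with LiveBLAzer B/G FRET substrate after 2 h at room temperature.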
For assay [15], the target named is Beta-2 adrenergic receptor (Homo sapiens) (UniProt P07550). Put plainly: Adrenergic beta2 receptor (ADRB2) small molecule antagonists, cell-based qHTS assay (AID 1963592). Note: series mostly up to about 92 µM; nearly all actives have a fitted effect of over 50% in size. The essentials: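 Assay format: CHO-ADRB2 cells, 18-20hr seeding at 37C/5% CO2, then compound plus 1nM isoproterenol agonist mix for 0.5hr RT. Homogeneous time-resolved fluorescence cAMP detection after 1hr, expressed as 665/615 nm ratio.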

Assay [16] has as its target 5-hydroxytryptamine receptor 2A (Homo sapiens) (UniProt P28223). In words: 5-hydroxytryptamine receptor 2A (HTR2A) small molecule antagonists, cell-based qHTS assay (AID 1963586). Note: nearly all actives have a fitted effect of over 45% in size. The method, boiled down:
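CHO cells stably expressing human HTR2A were plated for 18 h at 37 C, then loaded with calcium dye for 1 h. Compounds were preincubated 5 min at room temperature before DOI (4 nM solution) was added. Kinetic fluorescence was read for 3 min.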

Assay [17] concerns the target D(2) dopamine receptor (Homo sapiens) (UniProt P14416). Put plainly: Dopamine D2 receptor (DRD2) small molecule agonists, cell-based qHTS assay (AID 1963594). Note: nearly all actives have a fitted effect of over 35% in size. The essentials:
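HEK293 cells stably expressing DRD2 were cultured 24 h at 37 C, then given Ro20-1724 (0.1 mM final) and compounds for 10 min at room temperature. NKH477 (200nM) was then added for 30 min. cAMP was read by HTRF.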

Assay [18] has the same target. In words: Dopamine D2 receptor (DRD2) small molecule antagonists, cell-based qHTS assay (AID 1963595; active = well fitted inhibition curve with a large enough effect in the signal ratio in the repeat runs, with a control signal flat; the % refers to the signal ratio). The essentials:
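Antagonist mode in DRD2-HEK293 cells: after compound addition with 0.1 mM Ro20-1724, cells received quinpirole (12 nM) and NKH477 (200 nM) for 30 min at room temperature; HTRF cAMP read after 1 h detection.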

For assay [19], the target named is Beta-2 adrenergic receptor (Homo sapiens) (UniProt P07550). Put plainly: Adrenergic beta2 receptor (ADRB2) small molecule agonists, cell-based qHTS assay (AID 1963593).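 Note: CHO cells stably overexpressing human ADRB2.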 The method, boiled down:
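CHO cells stably over-expressing ADRB2 were plated overnight at 37C, then dosed with compounds plus a stimulation mix containing 100uM IBMX and 25uM Ro-20-1724 for 0.5hr at room temperature. cAMP was measured by HTRF competition, 1hr.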

A short description of assay [20]: p53 small molecule agonists, cell-based qHTS assay (AID 1963582; active = well fitted activation curve with a large enough effect in the signal ratio in the repeat runs, not every such curve was filed as active; the % refers to the signal ratio). The method, boiled down:
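After plating, p53RE-bla cells sat 5 h in the incubator; compounds or DMSO vehicle were pinned in; a 16 h incubation at 37 C followed; FRET substrate was added and, 2 h later at RT, fluorescence was measured.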

Sequence of Beta-2 adrenergic receptor (Homo sapiens) (P07550 whole entry, looked up): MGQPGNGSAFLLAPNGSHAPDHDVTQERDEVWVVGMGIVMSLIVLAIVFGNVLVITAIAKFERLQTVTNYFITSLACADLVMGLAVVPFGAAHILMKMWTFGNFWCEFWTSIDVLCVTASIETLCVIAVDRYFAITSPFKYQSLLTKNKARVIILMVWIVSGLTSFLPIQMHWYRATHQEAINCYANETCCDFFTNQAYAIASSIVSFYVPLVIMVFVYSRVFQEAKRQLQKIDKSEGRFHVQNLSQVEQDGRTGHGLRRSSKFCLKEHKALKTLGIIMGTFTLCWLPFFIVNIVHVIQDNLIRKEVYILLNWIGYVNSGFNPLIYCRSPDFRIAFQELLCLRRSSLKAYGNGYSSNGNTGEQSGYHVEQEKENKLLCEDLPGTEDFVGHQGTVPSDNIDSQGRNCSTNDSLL
Sequence of D(2) dopamine receptor (Homo sapiens) (P14416 whole entry, looked up): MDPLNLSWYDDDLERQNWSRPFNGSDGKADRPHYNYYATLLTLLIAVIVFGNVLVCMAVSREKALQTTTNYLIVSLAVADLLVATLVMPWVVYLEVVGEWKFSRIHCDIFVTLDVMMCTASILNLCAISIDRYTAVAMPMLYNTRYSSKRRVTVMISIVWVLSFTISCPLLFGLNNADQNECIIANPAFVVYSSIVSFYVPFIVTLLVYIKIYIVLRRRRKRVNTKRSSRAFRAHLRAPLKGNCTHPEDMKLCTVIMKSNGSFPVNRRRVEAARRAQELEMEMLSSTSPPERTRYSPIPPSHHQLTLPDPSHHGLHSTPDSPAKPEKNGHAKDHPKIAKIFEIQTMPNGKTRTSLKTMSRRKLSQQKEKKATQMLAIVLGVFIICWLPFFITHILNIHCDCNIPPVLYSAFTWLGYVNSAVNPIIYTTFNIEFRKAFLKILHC
Sequence of Muscarinic acetylcholine receptor M1 (Homo sapiens) (P11229 whole entry, looked up): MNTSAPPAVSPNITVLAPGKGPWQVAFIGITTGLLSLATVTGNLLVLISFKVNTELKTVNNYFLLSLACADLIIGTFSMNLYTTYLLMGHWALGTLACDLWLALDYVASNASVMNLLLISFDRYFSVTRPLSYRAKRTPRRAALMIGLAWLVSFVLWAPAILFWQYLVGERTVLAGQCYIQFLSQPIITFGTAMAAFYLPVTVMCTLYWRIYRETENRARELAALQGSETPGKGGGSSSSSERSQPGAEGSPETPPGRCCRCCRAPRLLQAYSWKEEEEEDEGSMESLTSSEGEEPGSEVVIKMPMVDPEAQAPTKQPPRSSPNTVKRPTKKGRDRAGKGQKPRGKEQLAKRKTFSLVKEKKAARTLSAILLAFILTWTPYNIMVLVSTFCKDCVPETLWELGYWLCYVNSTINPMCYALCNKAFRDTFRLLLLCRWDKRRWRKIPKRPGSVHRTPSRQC
Sequence of 5-hydroxytryptamine receptor 2A (Homo sapiens) (P28223 whole entry, looked up): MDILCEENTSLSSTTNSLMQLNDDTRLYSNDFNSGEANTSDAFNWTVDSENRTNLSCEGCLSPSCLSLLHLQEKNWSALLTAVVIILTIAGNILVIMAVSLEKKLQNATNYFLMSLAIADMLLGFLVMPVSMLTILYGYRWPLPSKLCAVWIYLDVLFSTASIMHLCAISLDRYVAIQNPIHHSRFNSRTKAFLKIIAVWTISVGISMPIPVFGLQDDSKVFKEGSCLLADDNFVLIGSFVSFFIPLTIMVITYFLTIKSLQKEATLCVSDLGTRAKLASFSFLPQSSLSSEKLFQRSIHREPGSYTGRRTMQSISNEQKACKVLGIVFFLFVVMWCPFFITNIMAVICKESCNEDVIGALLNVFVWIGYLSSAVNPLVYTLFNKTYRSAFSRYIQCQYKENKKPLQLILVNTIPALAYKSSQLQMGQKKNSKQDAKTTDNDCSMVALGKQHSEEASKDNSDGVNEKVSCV
Sequence of KiSS-1 receptor (Homo sapiens) (Q969F8 whole entry, looked up): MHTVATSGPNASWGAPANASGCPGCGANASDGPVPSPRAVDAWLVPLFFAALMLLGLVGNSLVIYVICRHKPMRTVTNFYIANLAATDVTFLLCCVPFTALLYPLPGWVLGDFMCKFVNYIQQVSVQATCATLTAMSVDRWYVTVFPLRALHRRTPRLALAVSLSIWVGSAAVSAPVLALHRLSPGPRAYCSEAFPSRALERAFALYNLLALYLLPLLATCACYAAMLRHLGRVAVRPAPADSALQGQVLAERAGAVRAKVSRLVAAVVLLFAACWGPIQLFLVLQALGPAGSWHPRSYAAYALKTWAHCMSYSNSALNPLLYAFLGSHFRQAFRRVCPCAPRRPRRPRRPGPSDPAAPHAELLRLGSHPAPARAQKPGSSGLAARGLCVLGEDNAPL
Sequence of Gonadotropin-releasing hormone receptor (Homo sapiens) (P30968 whole entry, looked up): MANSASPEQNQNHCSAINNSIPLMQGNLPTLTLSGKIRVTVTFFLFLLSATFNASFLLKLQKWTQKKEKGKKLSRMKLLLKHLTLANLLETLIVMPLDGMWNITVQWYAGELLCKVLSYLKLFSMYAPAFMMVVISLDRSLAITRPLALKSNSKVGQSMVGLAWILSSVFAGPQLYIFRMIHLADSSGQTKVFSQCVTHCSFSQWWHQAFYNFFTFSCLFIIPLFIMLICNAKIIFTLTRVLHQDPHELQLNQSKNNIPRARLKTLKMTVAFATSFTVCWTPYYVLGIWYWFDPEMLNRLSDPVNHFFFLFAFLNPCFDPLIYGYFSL

Consider `CC(CC1c2ccccc2CCc2ccccc21)CN(C)C` (stereo not given), for which the Potency entry in assay [1], in [2], in assay [3], in [6], in [7] and in [8] was “inactive” in each case. In addition, the Potency entry in assay [9], in assay [10], in [12], in [13], in assay [14] and in assay [15] was “inactive” throughout. Further, the result in assay [4] and in assay [5] was inactive. Besides, the Potency in assay [11] is 36.5 nM (active).
`CCCCCN(CCCCC)C(=O)C(CCC(=O)O)NC(=O)c1ccc(Cl)c(Cl)c1` (stereo not given): the Potency result in assay [1], in assay [2], in assay [3], in assay [6], in [7] and in assay [8] was “inactive” each time. Further, the Potency result in assay [9], in assay [16], in [10], in assay [11], in assay [12] and in assay [14] was “inactive” each time. In addition, the Potency result in assay [17] and in assay [18] was “inactive” in each case. Also, the outcome in [4] and in assay [5] was inactive.
With `O=Cc1c2ccccc2c(Cl)c2ccccc12`, the Potency entry in [1], in assay [3], in assay [6], in assay [7], in [8] and in assay [9] was “inactive” each time. For the same compound, the Potency entry in assay [16], in assay [10], in assay [12], in assay [13], in assay [14] and in assay [19] was “inactive” each time. The Potency result in assay [17] was “inactive”. Also, the Potency in assay [2] is 7510 nM (active). Also, the outcome in assay [4] and in [5] was inactive.
With `CCOC(=O)C(=O)c1csc(NC=O)n1`, the Potency result in [1], in [2], in assay [3], in assay [6], in [7] and in assay [8] was “inactive” in each case. Moreover, the Potency entry in assay [9], in assay [16], in assay [10], in assay [11], in assay [12] and in assay [13] was “inactive” in each case. Also, the Potency entry in assay [15] and in [19] was “inactive” throughout. Also, the outcome in assay [4] and in assay [5] was inactive.
On to `CC(CCl)OC(C)CCl` (stereo not given), for which the Potency entry in [1], in assay [2], in assay [3], in assay [6], in assay [7] and in [8] was “inactive” each time. In addition, the Potency result in assay [9], in assay [10], in assay [11], in [12], in assay [13] and in [15] was “inactive” in each case. Moreover, the Potency entry in assay [17] and in assay [18] was “inactive” each time. Moreover, the outcome in [4] and in assay [5] was inactive.
On to `Cc1cc(S(=O)(=O)O)ccc1N=Nc1c(O)ccc2ccccc12`, for which the Potency in assay [1] is 43300 nM (active). Also, the Potency result in assay [2], in [3], in [6], in assay [7], in assay [8] and in [9] was “inactive” throughout. For the same compound, the Potency entry in assay [16], in assay [10], in assay [12], in [13], in assay [14] and in [17] was “inactive” in each case. Also, the Potency result in [18] is “inactive”. The result in assay [4] and in assay [5] was inactive.
With `CCCCOc1ccc(OCCCN2CCOCC2)cc1`, the Potency result in [1], in [2], in assay [3], in [6], in assay [7] and in [8] was “inactive” each time. Moreover, the Potency result in [9], in assay [20], in assay [13], in [15], in [19] and in [18] was “inactive” in each case. Also, the result in assay [4] and in assay [5] was inactive.
For `O=c1c(-c2ccccc2)c1-c1ccccc1`, the Potency in assay [1] is 1190 nM (active); in assay [2] it was 2660 nM (active). Moreover, the Potency result in assay [3], in assay [6], in assay [7], in assay [8], in assay [9] and in [16] was “inactive” each time. The Potency entry in assay [10], in [11], in assay [12], in [15], in assay [17] and in [18] was “inactive” each time. Also, the outcome in assay [4] and in [5] was inactive.
